The subject of this test is Plasmodium falciparum. Description: Calibr Malaria Delayed Death Assay SOP. The class given is functional, organism-based. Also on record: scale not given: in the data most compounds retested in dose-response had high values. To be noted: concentration 4.99e-06 (unit not given; other assays of the set use mol/L).

Molecules are shown by their SMILES. Several values for one entry are separate records, joined by “and”; a condition that tells them apart may be missing. Equal entries are not always repeated. About 1,200 (3.2%) of roughly 38,000 compounds showed an effect of 50% or more. The median lay at about -58%. This excerpt belongs to a sample that is enriched for strong results.

For the compound `O=C(NCc1cc(=O)n2c(n1)CN(CC1CC1)CCC2)c1ccsc1.O=C(O)C(F)(F)F`, the “Percent Effect” value was -77.99%.
In the case of `CCOCCC(=O)Nc1ccnn1-c1ccc(Cl)cc1`, the “Percent Effect” value is reported as -25.55%.
On to `Cc1nc(C(=O)N2CC[C@@]3(C[C@H](NS(C)(=O)=O)CCO3)C2)cs1`, for which the “Percent Effect” value is -13.09%.
In the case of `CN1CCN(C[C@@H]2CN(C(=O)NCC3CCCCC3)C[C@@H]2CO)CC1`, the “Percent Effect” value was -32.18%.
On to `CCn1ccnc1C1CCN(Cc2c(F)cccc2F)CC1`, for which the “Percent Effect” value is reported as -140%.
The same measure, in the same setting: the value for `COCCn1ccnc1CN1CCc2[nH]cnc2C1c1cccc(O)c1` (stereo not given) was -80.26%; that for `CCn1ccnc1C1CCN(Cc2cccc(C)n2)CC1` was -98.55%; that for `CCN1C[C@H]2[C@@H](C1)N(c1ncc(F)cn1)CC[C@H]2OC.O=C(O)C(F)(F)F.O=C(O)C(F)(F)F` was 33.74%.
On to `Cc1ccccc1C1(CN)CCOCC1`, for which the “Percent Effect” value is reported as 37.02%.
Turning to `CC(C)CC(NC(=O)c1ccn(C)c(=O)c1)c1ccccc1` (stereo not given), the “Percent Effect” value was -106.6%.
The same measure, in the same setting: the value for `CC1c2ncc(CN3CCN(C)CC3)n2CCN1Cc1cnn(C)c1.O=C(O)C(F)(F)F.O=C(O)C(F)(F)F.O=C(O)C(F)(F)F` (stereo not given) was -76%; that for `CS(=O)(=O)N1CC[C@H](c2nc3ccc(C(F)(F)F)cc3[nH]2)C1` was -89.81%; that for `Cc1ccccc1N1CCN(CCS(=O)(=O)c2ccc(Br)cc2)CC1` was -132.7%.
`Cn1c(CN2CCOCC2)cc(=O)c(O)c1CN1CCCC1`: the “Percent Effect” value is given as -211.8%.
Same read-out and setting: the value for `CCN(CC)CCNS(=O)(=O)c1cccc(CSC)c1` was 83.08%; that for `Cc1cc(Br)ccc1C(=O)NCCN1CCCCCC1` was 28.4%.
As to `O=C(C[C@@H]1COC[C@H]2CN(Cc3cccnc3)C[C@@H]12)N1CCOCC1.O=C(O)C(F)(F)F.O=C(O)C(F)(F)F`, the “Percent Effect” value was -46.72%.
On the same count and under the same terms, next, `CCc1cnc(C)nc1NCCN1CCC(O)CC1`: -33.54%.
Same read-out and setting: the value for `COc1ccc(-c2noc(CN3CC(n4cc(C)cn4)C3)n2)cc1` was -35.96%; that for `CC(C(=O)N1CCc2sccc2C1)N1CCCN(C2CC2)CC1` (stereo not given) was 19.49%.
As for `COCCN1CCC(CNC(=O)c2cc(Cl)c[nH]2)CC1`, the “Percent Effect” value is recorded as -1.799%.
For the compound `COCc1ncc(CN(CCN(C)C)Cc2ccc(C)s2)cn1`, the “Percent Effect” value was 1.94%.
Regarding `CCN1CCN(C[C@H]2CC[C@@H](Cc3ccc4c(c3)OCO4)O2)CC1`, the “Percent Effect” value came to -22.56%.
For `CN(C)C1Cc2ccccc2N(S(=O)(=O)c2cccc(C#N)c2)C1` (stereo not given), the “Percent Effect” value came out at 75.93%.
Same read-out and setting: next, `Cc1cccc(N2CCN(C(=O)CNCCn3cc(C)cn3)CC2)c1`: -74.29%; `O=C(CCN1CCCCCC1c1ccco1)N1CCOCC1` (stereo not given): -45.72%.
With `CCCn1nnc(NCc2ccc(-c3ccc(Br)cc3)o2)n1`, the “Percent Effect” value was -170.9%.
Same read-out and setting: the value for `CC(=O)Nc1ccc(CNCc2cccnc2N(C)C)cc1` was -87.09%.
Still for that read-out and setting: the value for `CC(CNC(=O)c1ccco1)N1CCc2sccc2C1` (stereo not given) was -89.83%.
Same read-out and setting: the value for `CC(C)(C(=O)NCCC(=O)O)c1cccc(Br)c1` was -14.62%; that for `CCOCC1CN(C(=O)c2cccn2C)Cc2cnn(CC3CC3)c21.O=C(O)C(F)(F)F` (stereo not given) was 56.84%; that for `Cn1cc(CN2CCC(CCC(=O)NCc3ccc(F)cc3)CC2)cn1` was -110.1%.
For the compound `Cc1cc(C(=O)N2CCn3cc(CN(C)C)nc3C2)no1`, the “Percent Effect” value is -39.89%.
Same read-out and setting: the value for `CC(C)CNC(=O)CSC1CCc2ccccc2NC1=O` (stereo not given) was -170.7%; that for `Cc1ncc(-c2ccnc(N3CCC[C@@H]3CO)n2)c(-c2cccnc2)n1` was -29.65%.
Still for that read-out and setting: the value for `Cc1nccn1C1CCCN(C(=O)c2cccc3c2OCO3)C1` (stereo not given) was -58.82%; that for `COCCn1ccnc1C1CCN(C(=O)CSc2nnc(C)s2)CC1` was -110.9%; that for `COc1ccccc1C(=O)Nc1c(F)c(C(=O)N2CCCC2)nn1C` was -139.8%.
With `Cc1cnn(CCNCC(=O)NCCOc2ccc(Cl)cc2)c1`, the “Percent Effect” value is reported as -0.9504%.
On the same count and under the same terms, the value for `CCc1ncc2c(n1)CN(Cc1nc(-c3cccs3)no1)CC2` was -24.12%; that for `CCOC(C)c1nccn1CCC(=O)Nc1cc(C)on1` (stereo not given) was -31.31%.
In the case of `Cc1cccc(C(=O)N2CC[C@@H]3CN(c4ncccn4)CCO[C@@H]3C2)c1`, the “Percent Effect” value is 3.612%.
As for `CSc1ccc(OCCN2CCNC(=O)C2C)cc1` (stereo not given), the “Percent Effect” value is listed as -33.67%.
On to `COC(=O)c1ncccc1N1CCC(C(O)c2ccccc2)CC1` (stereo not given), for which the “Percent Effect” value was -12.82%.
In the case of `Fc1cccc(C(NCc2ncc[nH]2)c2ccccn2)c1` (stereo not given), the “Percent Effect” value is 91.42%.
Same read-out and setting: the value for `CN(Cc1nccn1CC(F)(F)F)C(=O)c1ccc(F)cc1F` was -38.32%.
The same measure, in the same setting: next, `COC1CCN(CCNC(=O)NC(C)c2ccc(F)c(F)c2)CC1` (stereo not given): 45.3%.
`Cc1cc(C)cc(CN2C[C@@H]3OCCN(CC(=O)N(C)C)[C@@H]3C2)c1.O=C(O)C(F)(F)F`: the “Percent Effect” value is reported as -102.5%.
For `Cc1ccc(C(C(=O)O)N(C)CCN2CCOCC2)c(F)c1` (stereo not given), the “Percent Effect” value is recorded as -35.14%.
The same measure, in the same setting: next, `CN(CCc1ccncc1)Cc1nccn1Cc1ccccc1`: 39.55%; `N#Cc1ccccc1CN1CCc2sccc2C1`: -109.2%; `Fc1cnc(N2CCCC3(CCN(Cc4ccoc4)C3)C2)nc1.O=C(O)C(F)(F)F.O=C(O)C(F)(F)F` (stereo not given): 72.25%.
In the case of `Cc1cc(C(=O)Nc2cnn(CC(F)(F)F)c2)nc(N2CCOCC2)n1`, the “Percent Effect” value is recorded as -108.9%.
Take `CCOCC(O)CN1CCN(C(=O)Cc2ccccc2Cl)CC1` (stereo not given): the “Percent Effect” value is listed as -127.6%.
On the same count and under the same terms, the value for `CN1CCC2(CC1)CN(C(=O)c1cccnc1)c1ccc(Cl)cc12` was 55.37%.
Same read-out and setting: the value for `Cc1cccc(C(C(=O)N2CC(Oc3ccccc3F)C2)N(C)C)c1` (stereo not given) was -1.988%.
On the same count and under the same terms, next, `O=C(COc1cccc2c1CCC2=O)NCCOc1ccccc1`: -101.5%; `Cc1nn(C)c(C)c1-c1ccnc(N(C)Cc2noc(C(C)C)n2)n1`: -30.97%.
Turning to `CC[C@H]1CN2CC[C@H]1C[C@@H]2CNC(=O)Nc1cccc(C(F)(F)F)c1`, the “Percent Effect” value stood at -88.31%.
On the same count and under the same terms, the value for `Cc1cc(C)n(C2CN(CC(=O)N(C)Cc3ccsc3)C2)n1` was 24.51%; that for `CC(C)c1nc(C2CCCN(c3nccc(C(F)(F)F)n3)C2)no1` (stereo not given) was -82.41%.
On the same count and under the same terms, the value for `O=C(NCCc1cccc(Cl)c1)C1CCOCC1` was -133.6%.
For the compound `CC(C)CC(NCc1cscn1)c1ccccn1` (stereo not given), the “Percent Effect” value was 28.89%.
In the case of `O=C1CC2(CCN(Cc3ccoc3)CC2)CN1Cc1cc(F)cc(F)c1`, the “Percent Effect” value is recorded as 54.75%.
The same measure, in the same setting: the value for `CC1(C)CC(N(Cc2cccnc2)Cc2cccnc2)CC(C)(C)N1.O=C(O)CC(O)(CC(=O)O)C(=O)O` was -10.22%.
As to `COCCC1CCCCN1C(=O)c1coc(COc2ccccc2F)n1` (stereo not given), the “Percent Effect” value (4.99 µM) is -24.51% and -14.95%.
`Cc1cccc2c1OCCC2NCc1c(C)nn(C)c1N(C)C` (stereo not given): the “Percent Effect” value is recorded as -2.294%.
The same measure, in the same setting: the value for `CO[C@H]1CN(CC2CCOCC2)[C@@H]2CCCO[C@H]12.O=C(O)C(F)(F)F` was -55.37%; that for `CN1CC2(CCN(C(=O)C3CCC3)CC2)COc2ccccc2S1(=O)=O` was -31.54%.
The same measure, in the same setting: next, `CCS(=O)(=O)N1CC(c2nc(-c3ccsc3)no2)C1`: -143.6%; `COc1ccc(NC2CCCN(Cc3cnc(N(C)C)s3)C2)cc1OC` (stereo not given): -57.98%.
As for `CSc1cccc(NC(=O)CCC(=O)Nc2nccs2)c1`, the “Percent Effect” value is on record as -6.233%.
The same measure, in the same setting: next, `CCn1cc(S(=O)(=O)N2CCCC2c2ccc(C)o2)cn1` (stereo not given): -154.6%.
Still for that read-out and setting: next, `Cc1ccc(CNCCC(O)(c2nccn2C)C(F)(F)F)o1` (stereo not given): 72.37%; `CCn1cc(Br)c(C(=O)NCc2ccccc2)n1`: -62.24%; `COCCN(CC1CCCN(C2Cc3ccccc3C2)C1)C(=O)COC` (stereo not given): 37.76%.
Consider `O=C(CCc1ccccc1)NCC1CCN(Cc2ccccc2)CC1`, for which the “Percent Effect” value is recorded as 43.31%.
As for `Clc1cc(NCc2ncc[nH]2)nc2[nH]ccc12`, the “Percent Effect” value is on record as -55.12%.
In the case of `COc1cccc(OCC2CCCN(Cc3ccncc3)C2)c1` (stereo not given), the “Percent Effect” value is recorded as -55.12%.
Same read-out and setting: next, `CCC(CNC(=O)c1cncc(Br)c1)N1CCc2ccccc2C1` (stereo not given): 65.67%; `CC(=O)N1CCN2C[C@H](CO)[C@@H](c3ccccc3)[C@H]2C1`: -67.98%; `COc1ccc(F)c(CN2CCCC(O)(CNCc3ncc[nH]3)C2=O)c1` (stereo not given): -101.4%.
`O=C1CCC(=O)N1CCn1nnc(-c2ccc(Br)cc2)n1`: the “Percent Effect” value is -91.28%.
On the same count and under the same terms, the value for `Fc1cnc(N2CCCC3(CCN(Cc4nccs4)C3)C2)nc1` (stereo not given) was 21.75%; that for `Cc1ccc(-n2ncc(C(=O)N(C)C3CCN(C)CC3)c2N)cc1C` was -13.94%.
Consider `CCN(CC1CN(Cc2nc(C3CC3)no2)CCO1)c1cccnn1` (stereo not given), for which the “Percent Effect” value came out at 72.53%.
`COc1ccc(C(N)=O)cc1NCc1nc(-c2cccs2)oc1C`: the “Percent Effect” value is recorded as -37.05%.
On the same count and under the same terms, the value for `Cc1nnc(NC(=O)NCCCN2CCC(C(N)=O)CC2)s1` was -23.13%; that for `c1ccc(CN2CCC(NCCc3ccc4c(c3)CCO4)CC2)nc1` was 34.15%; that for `Cc1cc2cc(CNC3CCN(CC(=O)N(C)C)CC3)oc2cc1C` was -160%.
The same measure, in the same setting: the value for `Cc1nn2cccnc2c1C(=O)N1CCCC(n2cccn2)C1` (stereo not given) was -26.13%; that for `CN1CCN(CCCOc2ccccc2CN2C[C@H]3CC[C@H]2C3)CC1` was 15.78%; that for `CC1c2ncc(Cn3cccn3)n2CCN1Cc1ccccn1.O=C(O)C(F)(F)F.O=C(O)C(F)(F)F` (stereo not given) was -97.72%.
Same read-out and setting: the value for `Cc1ccccc1CS(=O)(=O)NCCCN1CCCC1` was 22.31%; that for `CCCn1ncc(-c2ccnc(NC3CC(C)(C)NC(C)(C)C3)n2)c1C` was 66.75%; that for `COc1ccc2ccccc2c1CNCC1CCS(=O)(=O)C1.Cl` (stereo not given) was 66.1%.
On to `CCn1cncc1C1CC(=O)Nc2c1c(C)nn2-c1ccc(C)cc1` (stereo not given), for which the “Percent Effect” value turned out to be -199.9%.
As for `COC[C@@]12CCO[C@@H]1CCN(C(=O)Cc1ccc(C)cc1)C2`, the “Percent Effect” value was -64.19%.
Turning to `Fc1ccc(C2CCCCN2Cc2cc(-c3ccccn3)no2)cc1` (stereo not given), the “Percent Effect” value is listed as -40.19%.
As for `CC1CCN(CC2(O)CCCN(Cc3cccc(F)c3F)C2=O)CC1` (stereo not given), the “Percent Effect” value is on record as -78.62%.

The values are drawn from ChEMBL document CHEMBL3988442, “University of Dundee, Small-Polar-MMV Screening Library” (2021).
